Consider 24 compounds from PubChem BioAssay (NCATS).

Records with an inconclusive call do not appear. A call without a number means that no potency is given here. Calls of active or inactive are those of the source. Calls come from the whole dose curve; as a rule, active = well fitted curve in the direction sought with a large enough effect; inconclusive = small, poorly fitted or top-dose-only effect, or another doubt; inactive = no such curve, though single readings can be large; an effect the other way counts as inactive or inconclusive.

For assay [1], the target named is Aldehyde dehydrogenase, mitochondrial (Homo sapiens) (UniProt P05091). In words: qHTS for Inhibitors of the Aldehyde Dehydrogenase Family (ALDH2) Primary screen (AID 2061308). Note: nearly all actives have a fitted effect of over 55% in size.
Assay [2] deals with Retinaldehyde dehydrogenase 3 (Homo sapiens) (UniProt P47895). In words: qHTS for Inhibitors of the Aldehyde Dehydrogenase Family (ALDH1A3) Primary screen (AID 2061315). Background: In qHTS, concentration-response curves come from the screen itself.

For `CN(C)C/C=C/C(=O)Nc1cccc(C(=O)Nc2ccc(Nc3nccc(-c4cccnc4)n3)cc2)c1`, the Potency entry in assay [1] and in assay [2] was “inactive” in each case.
Turning to `CC1=C(C(=O)Nc2ccon2)C2(CCCC2)N=C(Nc2nc3ccccc3o2)N1`, the Potency entry in assay [1] and in assay [2] was “inactive” throughout.
Turning to `Cc1ccc(-c2ccc(CNc3nc(-c4ccccc4C(C)C)ncc3F)cc2)cn1`, the Potency entry in assay [1] and in assay [2] was “inactive” in each case.
Regarding `COc1cc(Nc2nc(-c3ccncc3)nc3ccccc23)ccc1NS(C)(=O)=O`, the Potency entry in assay [1] and in assay [2] was “inactive” throughout.
Regarding `O=S(=O)(c1ccc2c(c1)OCCO2)N1CCN(S(=O)(=O)c2cccs2)CC1`, the Potency result in assay [1] and in assay [2] was “inactive” in each case.
With `CCc1c(C)nc2cc(-c3ccc(OC)c(OC)c3)nn2c1N1CCCC1`, the Potency result in assay [1] and in assay [2] was “inactive” each time.
For `Cc1nc(NC2CCCCC2)c2nc(-c3ccccc3)n(CCN3CCCCC3)c2n1`, the Potency entry in assay [1] and in assay [2] was “inactive” throughout.
With `Cc1ccc(-n2c(=O)ccc(=O)n2CC(=O)N(C)C(C)c2ccco2)cc1` (stereo not drawn), the Potency entry in assay [1] and in assay [2] was “inactive” throughout.
With `O=C(O)c1ccc(S(=O)(=O)N[C@H](Cc2ccc([N+](=O)[O-])cc2)C(=O)O)cc1`, the Potency result in assay [1] and in assay [2] was “inactive” throughout.
Consider `COc1ccccc1C1=Nn2c(nnc2-c2ccccc2OC)SC1`, for which the Potency result in assay [1] and in assay [2] was “inactive” throughout.
With `Cc1ccnc(NC(=S)Nc2cccc(C(F)(F)F)c2)c1`, the Potency result in assay [1] and in assay [2] was “inactive” throughout.
On to `CNc1nnc(-c2cccc3ccccc23)s1`, for which the Potency result in assay [1] and in assay [2] was “inactive” throughout.
In the case of `Oc1cccc2cc(N3CCCC3)cnc12`, the Potency entry in assay [1] and in assay [2] was “inactive” throughout.
Turning to `COc1ccc2ncnc(NCC3CCCO3)c2c1-c1ccc2c(c1)OCO2` (stereo not drawn), the Potency result in assay [1] and in assay [2] was “inactive” each time.
`Cc1ccc(OCCn2c(CCNC(=O)c3ccc(C)cc3)nc3ccccc32)cc1`: the Potency entry in assay [1] and in assay [2] was “inactive” throughout.
As for `Cc1cc2c(s1)c1cnn(Cc3c(F)ccc(C)c3F)c(=O)c1n2C`, the Potency result in assay [1] and in assay [2] was “inactive” each time.
For the compound `Cc1ccc(-c2nnc(NC(=O)Nc3ccc4ccccc4c3)s2)cc1`, the Potency result in assay [1] and in assay [2] was “inactive” throughout.
Take `CCC(Nc1ncnc2ccc(-c3c(C)noc3C)cc12)c1ccccc1` (stereo not drawn): the Potency result in assay [1] and in assay [2] was “inactive” each time.
As for `CN1CCOc2cc(S(=O)(=O)N3CCN(S(=O)(=O)c4c(F)cccc4F)CC3)cnc21`, the Potency result in assay [1] and in assay [2] was “inactive” throughout.
In the case of `Cc1cc(C)nc(NC(=S)N2CCN(c3ncnc4sccc34)CC2)c1`, the Potency result in assay [1] and in assay [2] was “inactive” throughout.
Regarding `CCOC(=O)C1CCN(C(=O)C(C)(C)NC(=O)Nc2ccc(C#N)cc2)CC1`, the Potency result in assay [1] and in assay [2] was “inactive” throughout.
With `CC(C)COc1ccc(-c2csc(N3CCC(C(N)=O)CC3)n2)cc1`, the Potency result in assay [1] and in assay [2] was “inactive” each time.
With `COc1ccc(C2Nc3ccccc3C(=O)N2Cc2ccco2)cc1CSc1c(C)cccc1C` (stereo not drawn), the Potency result in assay [1] and in assay [2] was “inactive” in each case.
On to `Cc1ccnc(NC(=S)N2CCCc3ccc(C(F)(F)F)cc32)c1`, for which the Potency entry in assay [1] and in assay [2] was “inactive” each time.
